Structures are written as SMILES. Hit rate of the full screen: of about 310,000 compounds, about 14,000 (4.5%) showed an effect of 50% or more. Effects have a minus sign here. What follows is part of a selection rich in strong results, with near analogues and random picks from the rest.
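Note: peak tail current of the secondary pulse compared with the same well before compound.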

For this assay, the target named is human ether-à-go-go-related gene (hERG) potassium channel (human, UniProt Q12809). Put plainly: primary screen, population patch clamp on CHO cells stably expressing hERG; higher = less effect of the substance.
Chain of human ether-à-go-go-related gene (hERG) potassium channel (Q12809 whole entry, looked up): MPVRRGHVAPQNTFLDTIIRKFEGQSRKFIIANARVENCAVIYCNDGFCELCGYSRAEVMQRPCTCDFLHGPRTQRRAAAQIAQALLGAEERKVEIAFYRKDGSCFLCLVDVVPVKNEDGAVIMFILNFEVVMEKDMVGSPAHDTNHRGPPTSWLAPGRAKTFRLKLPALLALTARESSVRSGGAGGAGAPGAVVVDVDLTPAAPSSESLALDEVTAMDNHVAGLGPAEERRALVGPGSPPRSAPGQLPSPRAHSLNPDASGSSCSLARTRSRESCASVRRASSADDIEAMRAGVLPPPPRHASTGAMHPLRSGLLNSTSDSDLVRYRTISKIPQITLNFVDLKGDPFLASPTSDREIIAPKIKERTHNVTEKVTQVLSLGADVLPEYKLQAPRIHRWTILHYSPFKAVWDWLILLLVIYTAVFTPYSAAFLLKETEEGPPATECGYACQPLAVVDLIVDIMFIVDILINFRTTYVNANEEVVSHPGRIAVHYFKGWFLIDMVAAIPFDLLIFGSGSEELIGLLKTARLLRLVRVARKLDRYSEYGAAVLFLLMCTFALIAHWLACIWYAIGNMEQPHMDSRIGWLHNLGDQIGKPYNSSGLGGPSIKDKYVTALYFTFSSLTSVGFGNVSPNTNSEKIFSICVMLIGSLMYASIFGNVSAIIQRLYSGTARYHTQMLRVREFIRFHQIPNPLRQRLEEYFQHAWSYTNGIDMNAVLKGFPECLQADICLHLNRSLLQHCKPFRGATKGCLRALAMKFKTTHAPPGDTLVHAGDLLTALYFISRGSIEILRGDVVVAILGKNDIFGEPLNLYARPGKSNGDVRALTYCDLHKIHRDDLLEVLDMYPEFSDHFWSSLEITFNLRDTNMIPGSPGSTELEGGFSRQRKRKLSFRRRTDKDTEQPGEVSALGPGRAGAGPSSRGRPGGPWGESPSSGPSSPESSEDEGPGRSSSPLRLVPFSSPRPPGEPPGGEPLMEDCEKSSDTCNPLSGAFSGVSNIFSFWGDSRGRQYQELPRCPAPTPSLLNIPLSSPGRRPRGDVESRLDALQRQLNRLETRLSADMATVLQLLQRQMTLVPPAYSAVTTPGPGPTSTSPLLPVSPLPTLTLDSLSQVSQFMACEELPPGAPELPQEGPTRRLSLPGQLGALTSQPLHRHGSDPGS
Turning to `COc1ccc(CNC(=O)c2cc3c(=O)n4ccccc4nc3n(CC3CCCO3)c2=N)cc1` (stereo not shown), the “hERG current change (%, negative = inhibition) at 10uM” value is given as -72.5%.
Then `Nc1ccc(Cl)c(S(=O)(=O)Nc2ccc(Cl)cc2)c1`, with 17.3%; and `COc1ccccc1N1CCN(CCCCOc2ccc(F)cc2)CC1.Cl`, with -72.8%; and `CCOC(=O)c1sc2nc(N3CCCC3)c3c(c2c1N)CC(C)(C)OC3`, with 10.4%.
Then `O=C(c1ccco1)N1CCN(C(=O)c2ccc(-c3ccc(Cl)cc3)o2)CC1`, with -78.8%; and `CC(C(=O)Nc1cccc([N+](=O)[O-])c1)N1CCN(C/C=C/c2ccccc2)CC1` (stereo not shown), with -75.6%; and `CCOc1ccccc1N=Cc1c(O)c2ccccc2oc1=O`, with 15.4%.
The result for `Cl.c1ccc2c(c1)CC(N1CCCCC1)c1ccccc1S2` (stereo not shown) reads 9.15%; that for `O=C(NCc1ccccc1Cl)c1ccc2c(c1)SC1=NS(=O)(=O)CCN12`, -7.44%; that for `Cc1ccc(S(=O)(=O)CCC(=O)OC(C)C(=O)NC2CCCCC2C)cc1` (stereo not shown), -1.21%.
With `CCCCn1c(O)c(C(C)=NCCN2CCCCC2)c(=O)[nH]c1=O`, the “hERG current change (%, negative = inhibition) at 10uM” value is -21.7%.
Then `CCc1ccc(N2CC(C(=O)N3CCN(c4ccccn4)CC3)CC2=O)cc1` (stereo not shown), with -24.3%; and `CC1CCc2cc(F)ccc2N1C(=O)c1ccncc1` (stereo not shown), with 7.7%; and `CC(C)[C@H](NC(=O)NC1CCCc2ccccc21)C(=O)O` (stereo partly shown), with -68.2%.
Then `O=C(CN1CCN(CC(=O)Nc2ccc3c(c2)OCO3)CC1)Nc1ccc(F)cc1`, with -73.4%; and `CCC(C)[C@H](NC(=O)NC1CCCc2ccccc21)C(=O)O` (stereo partly shown), with 20.6%.
The result for `Nc1nc2ccccc2n1/N=C/c1cccnc1` reads 2.44%; that for `COc1cccc(N2CCN(C(=O)c3cc(C)oc3C)CC2)c1`, 6.8%.
Turning to `CCn1cc(CN2CCC(n3nccc3NC(=O)C3CCCC3)CC2)cn1`, the “hERG current change (%, negative = inhibition) at 10uM” value was found to be -6.15%.
Then `O=C(N/C(=C\c1ccc(Cl)cc1)C(=O)N1CCOCC1)c1ccc([N+](=O)[O-])cc1`, with -83%; and `COc1ccc2nc(C)cc(SCC(=O)N/N=C/c3c(OC)ccc4ccccc34)c2c1`, with 12.8%; and `CC(C)C1Cc2c(sc3c2c(=O)n(Cc2ccccc2)c2nncn32)CO1` (stereo not shown), with -11%.
Then `O=C(CCN1CCCC1=O)NC1CCCc2c1cnn2-c1ccc(F)cc1F` (stereo not shown), with -2.54%.
Then `Cc1ccc(S(=O)(=O)NCC(c2ccccc2)N2CCN(CCC#N)CC2)cc1` (stereo not shown), with -21.5%; and `CCn1c(=N)n(CC(O)c2cccs2)c2ccccc21.Cl` (stereo not shown), with -60.4%.
On to `O=C(CC1SC(=O)N(Cc2ccccc2Cl)C1=O)Nc1nccs1` (stereo not shown), for which the “hERG current change (%, negative = inhibition) at 10uM” value is given as -5.31%.
On to `COc1ccc(NC(=S)NC23CC4CC(CC(C4)C2)C3)cc1OC`, for which the “hERG current change (%, negative = inhibition) at 10uM” value stood at 3.45%.
Then `C=Cn1c(C(=O)O)ccc1-c1ccc(CC)cc1`, with -5.29%.
Then `COc1ccc(Cl)c(N2CCN(CCCNC(=O)Nc3ccc(C)cc3)CC2)c1`, with -72.4%; and `CN(C)C(=O)c1ccccc1Sc1cc(Cl)ccc1Cl`, with -14.5%; and `O=C(NCC(=O)N1CCN(S(=O)(=O)c2ccccc2)CC1)c1ccc2ccccc2c1`, with -53.5%.
Then `Clc1ccc(COc2ccccn2)cc1Cl`, with -6.01%; and `Cc1ccc(-c2c[n+](Cc3ccc(Cl)cc3)c3n2CCC3)cc1.[Cl-]`, with -41.6%; and `COc1cc(/C=C(\C#N)C(=O)Nc2ccccc2F)ccc1OCCN1CCOCC1`, with -64.6%.
For `Cc1ccc(C)c(NS(=O)(=O)c2ccc(OCC(=O)N3CCOCC3)cc2)c1`, the “hERG current change (%, negative = inhibition) at 10uM” value was -7.34%.
Then `O=C1C=C(c2ccccc2)C[C@@H](c2ccc3c(c2)OCO3)C1`, with -4.15%; and `OCC[C@@H]1C[C@H](O)[C@@H](O)[C@]2(CCCCO2)O1`, with 21.2%; and `CSc1ccc(CN2CCN(C(=O)c3ccncc3)CC2)cc1`, with -21.4%.
As to `CCOC(=O)C1(CCOc2ccccc2)CCN(Cc2ccc(OC)c(O)c2)CC1`, the “hERG current change (%, negative = inhibition) at 10uM” value was -82.2%.
The result for `CCCOc1ccccc1N/C(=N/c1nc(C)cc(C)n1)NC(=O)COc1ccc(OC)cc1` reads -10%; that for `COc1ccc(OCC(=O)Nc2c(C(=O)N3CCN(C)CC3)oc3ccccc23)cc1`, -42%; that for `CCOC(=O)C/C(C)=N\Nc1ccc([N+](=O)[O-])cc1[N+](=O)[O-]`, -40.2%.
As to `Cc1occc1C(=O)Nc1ccc(Br)cc1F`, the “hERG current change (%, negative = inhibition) at 10uM” value came to 2.03%.
The result for `O=S(=O)(NCC(c1ccccc1)N1CCC(O)CC1)c1ccc(Cl)cc1` (stereo not shown) reads -19.6%.
Then `Cc1cc(/C=N/n2cnnc2)c(C)n1-c1cccc(Cl)c1`, with -22.2%.
The result for `CCn1c(CNC(=O)c2ccccc2F)nnc1SCC(=O)NC1CCCCC1C` (stereo not shown) reads 31.8%; that for `COc1ccc(S(=O)(=O)C(C#N)c2nc3ccccc3nc2N2CCC(C)CC2)cc1` (stereo not shown), 18.6%.
In the case of `O=S(=O)(Nc1ccccc1O)c1cccc2cccnc12`, the “hERG current change (%, negative = inhibition) at 10uM” value is reported as 8.14%.
The result for `C(=C\c1ccccc1)/C=N/Nc1nc(N2CCOCC2)nc(N2CCOCC2)n1` reads -9.68%; that for `CCCC1(C(=O)OCC)NC(c2ccc(N(C)C)cc2)C2C(=O)N(c3ccc(F)cc3)C(=O)C21` (stereo not shown), -8.18%.
The result for `CCn1cc(C(=O)NCc2ccco2)c(=O)c2cc(S(=O)(=O)N3CCC(C)CC3)ccc21` reads -36.5%; that for `CCC(C)(C)n1nnnc1C(c1ccc(C)cc1)N1CCSCC1` (stereo not shown), -55.1%; that for `O=C(CSc1nnc(Cn2cnc3ccccc32)o1)c1ccccc1`, -7.21%.
Then `CCOc1ccc(Br)cc1S(=O)(=O)Nc1cccc(S(=O)(=O)N(CC)CC)c1`, with -4.53%; and `O=S(=O)(c1ccccc1)c1nc(-c2ccccc2)oc1NCCCN1CCOCC1`, with -43.9%.
On to `COc1cc(N/C(N)=N/c2nc(C)cc(C)n2)c(OC)cc1Cl`, for which the “hERG current change (%, negative = inhibition) at 10uM” value is listed as -56.7%.
The result for `Cc1ccc(C2=NS(=O)(=O)N(C)C(C(=O)NCc3ccc(F)cc3)=C2)cc1` reads -28.4%.
Then `O=C(NC1CCCC1)c1cc2nc(-c3ccccc3)cc(-c3ccccc3)n2n1`, with -23.3%; and `O=C(Cc1ccc(S(=O)(=O)N2CCCC2)s1)NC1CCCCCC1`, with -31.4%; and `Cc1ccc(NC(=S)N(CCCN2CCCC2)Cc2cccn2Cc2ccc(Cl)cc2)cc1C`, with 4.72%.
For `Cn1c(CCN2CCOCC2)nc2cc(NC(=O)COc3ccccc3)ccc21`, the “hERG current change (%, negative = inhibition) at 10uM” value is -15.1%.
Then `CC1=C(C/C=C(\C)CCCC(C)CCCC(C)CCCC(C)C)C(=O)c2ccccc2C1=O` (stereo not shown), with 25.4%; and `COC(=O)C1(C)CC1(c1ccccc1)c1ccccc1` (stereo not shown), with -3.98%.
The result for `Cn1c(NC(=O)c2ccccc2)c(-c2cccs2)c(=O)c2ccccc21` reads 7.07%; that for `CCOc1ccc(C(=O)N2CCc3cc(OC)c(OC)cc3C2)cc1OCC`, 2.45%; that for `O=C(Nc1ccccc1)c1ccncc1`, 1.31%.
Then `COc1ccc(CCNC(=O)COC(=O)/C=C/c2ccc(OC)c(OC)c2)cc1`, with -16%; and `CCOC(=O)Cn1c(S(=O)(=O)Cc2ccccc2Cl)nc(-c2ccccc2)c1-c1ccccc1`, with -6.2%.
On to `O=C(CSc1nnc(-c2cccs2)n1Cc1ccccc1)NCc1ccc2c(c1)OCO2`, for which the “hERG current change (%, negative = inhibition) at 10uM” value is recorded as -75.8%.
Then `Cc1ccc(CNC(=O)COC(=O)C2CCN(S(=O)(=O)c3cccs3)CC2)cc1`, with -50.5%; and `Cc1cc(C(=O)NC2CC2)c2ccccc2n1`, with 19.9%; and `O=c1c2c(nc3nc(NCc4ccc(Cl)cc4)[nH]n13)CCC2`, with 23.2%.
Turning to `COc1ccc(/C=C/CN2CCCC(C(=O)c3cc(F)ccc3F)C2)cc1` (stereo not shown), the “hERG current change (%, negative = inhibition) at 10uM” value is recorded as -76.4%.
With `CCCN1CCC(=O)N(CCO)CC1`, the “hERG current change (%, negative = inhibition) at 10uM” value is -3.79%.
Then `CCOC(=O)N1CCC(NC(=O)c2cccc3c2C(=O)N(CCOC)C3)CC1`, with -1.34%.
The result for `CC1CCN(S(=O)(=O)c2ccc(NC(=O)CSc3ncccc3C(=O)O)cc2)CC1` reads 7.31%.
Then `Cc1cc(=O)oc2cc(OC(C)C(=O)NCc3ccccn3)ccc12` (stereo not shown), with 9.03%; and `Cc1ccc(C)c(/C=C/C(=O)c2ccccc(=O)c2O)c1`, with -50.7%.
For `CCOC(=O)C1CCN(c2ncnc3c2cnn3C)CC1`, the “hERG current change (%, negative = inhibition) at 10uM” value is 6.3%.
`COc1ccc(CC(=O)NCC2CCCN(Cc3cccc(SC)c3)C2)cc1` (stereo not shown): the “hERG current change (%, negative = inhibition) at 10uM” value is reported as -34.6%.
In the case of `CC1CN(S(=O)(=O)c2ccc(C(=O)Nc3sccc3C(N)=O)cc2)CC(C)O1` (stereo not shown), the “hERG current change (%, negative = inhibition) at 10uM” value is on record as -10.8%.
The result for `O=C(CCSc1nc(-c2ccco2)cc(C(F)(F)F)n1)NCC1CCCO1` (stereo not shown) reads -8.69%; that for `CC(=O)Nc1ccc2nc(CN3CCN(CC(C)C)C(CCO)C3)ccc2c1` (stereo not shown), 17%; that for `COc1ccc(C(=O)NC(Nc2ccc(C)cc2)C(Cl)(Cl)Cl)cc1` (stereo not shown), -0.867%.
Turning to `COc1ccc(CN2CCN(CCCc3ccccc3)C(CCO)C2)cc1OC` (stereo not shown), the “hERG current change (%, negative = inhibition) at 10uM” value is -72.8%.
Then `Cc1ccc(Nc2nc(N)nc(CN3CCN(C)CC3)n2)cc1`, with -27.8%.
Then `CCCN(CCC)CCNC(=O)c1cc2c(-c3ccccc3F)nn(C)c2s1`, with -47.2%; and `CCOc1ccc(OCC)c(NC(=O)CN2CCN(C(=O)c3ccco3)CC2)c1`, with -59%; and `CCC(C(=O)Nc1nccs1)c1ccccc1` (stereo not shown), with 9.98%.
The result for `CN(Cc1cccs1)c1nc(-c2cccnc2)nc2ccccc12` reads -53.5%; that for `N#Cc1ccccc1NC(=O)COC(=O)CCc1ccccc1`, -14.9%.

Source of the values: publication PMC4336329 (PLoS ONE, 2015).
